AI-2 QS modul – Vibrio harveyi AI-2 quorum sensing modulators, primary screen, JMH597 strain, luminescence/OD600 ratio; hit rate 0.4% among 300,000; AID 2094, 2009; activity change, % at 7.5 µM; Vibrio harveyi JMH597 AI-2 luminescence/OD600 ratio, 9 h; active compounds read low; strain lacks LuxN and CqsS sensors; 0 = neutral-control median; in the data active = activity change below about -75%, passing the limit was not always enough; inconclusive = no clear call, values can overlap the other calls;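 also: luminescence divided by OD600 gain over 9 h not by final OD600 alone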
Rin1 Abl inh – inhibitors of Rin1-Abl protein binding, primary screen, biochemical, TR-FRET. Tyrosine-protein kinase ABL1 (Homo sapiens) + Ras and Rab interactor 1 (Homo sapiens), …. inhibition, % at 7.35 µM. hit rate 0.4% among 360,000; in the data active = inhibition above about 5%, passing the limit was not always enough
ARNT-TACC3 inh – disruptors of ARNT/TACC3 protein interaction, primary screen, biochemical, AlphaScreen, single concentration; Transforming acidic coiled-coil-containing protein 3 (Homo sapiens), Q9Y6A5; AlphaScreen His-ARNT PAS-B/GST-TACC3 binding, luminescence; TACC3 fragment carries E629A point mutation; inhibition, % at 9.99 µM; hit rate 0.66% among 390,000;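 active = mean inhibition of replicates at least 50% and at least half of replicates each reaching 50%; inconclusive = half or more replicates reach 50% but mean below 50%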
sPLA2-III inh – human group III sPLA2 inhibitors, primary screen, biochemical, QFRET, BODIPY PC-A2 liposome substrate; Group 3 secretory phospholipase A2 (Homo sapiens), Q9NZ20; QFRET BODIPY PC-A2 liposome hydrolysis, fluorescence; inhibition, % at 12.2 µM; hit rate 0.56% among 370,000; AID 743126, 2013;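 active = inhibition above mean plus 3 SD of compounds lying within the high and low control bounds, cut at about 19% in these data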
Target sequence (Q9NZ20 whole entry, looked up): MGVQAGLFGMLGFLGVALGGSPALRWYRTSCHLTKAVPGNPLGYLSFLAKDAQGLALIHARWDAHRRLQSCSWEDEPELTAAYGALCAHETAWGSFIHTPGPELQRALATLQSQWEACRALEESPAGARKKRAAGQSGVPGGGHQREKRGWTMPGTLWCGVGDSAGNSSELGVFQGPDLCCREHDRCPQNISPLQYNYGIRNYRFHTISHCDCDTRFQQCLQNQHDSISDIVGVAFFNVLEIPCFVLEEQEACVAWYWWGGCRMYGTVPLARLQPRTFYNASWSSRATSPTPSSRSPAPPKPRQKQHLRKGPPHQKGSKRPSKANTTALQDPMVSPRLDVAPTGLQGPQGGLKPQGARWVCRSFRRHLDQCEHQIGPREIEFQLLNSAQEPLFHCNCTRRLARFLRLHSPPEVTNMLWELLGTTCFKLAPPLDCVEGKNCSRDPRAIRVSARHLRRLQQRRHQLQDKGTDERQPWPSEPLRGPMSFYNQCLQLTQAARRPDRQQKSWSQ
hGIII sPLA2 conf – human group III sPLA2 inhibitors, confirmation, biochemical, QFRET, triplicate; shares compounds with sPLA2-III inh; recombinant hGIII-sPLA2, BODIPY PC-A2 QFRET fluorescence; inhibition, % at 12.2 µM; hit rate 34% among 2,000; AID 743280, 2014;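 active = mean inhibition across triplicates above the hit cutoff set in the earlier primary screen, cut at about 19% in these data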
535nm interf – 535nm fluorescence optical interference, confirmation, artefact control for HGIII-sPLA2 inhibitor project, biochemical, QFRET. shares compounds with sPLA2-III inh. BODIPY FL product fluorescence interference. inhibition, % at 12.2 µM. hit rate 8.5% among 2,000. AID 743282, 2014;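 active = average inhibition above the solvent-only control mean plus 3 SD, cut at about 6% in these data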
BODIPY interf DR – 535nm fluorescence optical interference, dose response, artefact control for HGIII-sPLA2 inhibitor project, biochemical, QFRET; shares compounds with sPLA2-III inh; BODIPY FL product fluorescence interference, cell-free; IC50, µM; 240 tested, under 10 active;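 active = IC50 at or below 10 µM; inactive = IC50 above 10 µM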
Hits are given with their value; n = inactive; u = inconclusive; x = no result given. This is a sample that favours compounds with a hit; in the whole collection about 1.5% have one here.

SMILES | AI-2 QS modul | Rin1 Abl inh | ARNT-TACC3 inh | sPLA2-III inh | hGIII sPLA2 conf | 535nm interf | others
C[C@@H]1CN([C@@H](C)CO)S(=O)(=O)c2ccc(-c3cccc(F)c3)cc2O[C@H]1CN(C)CC1CC1 | x | x | n | x | x | x
N#Cc1cc(NC2CCCC2)c([N+](=O)[O-])cc1C#N | n | n | n | 25 | n | n
C[C@H]1CN([C@@H](C)CO)S(=O)(=O)c2ccc(C#CCN(C)C)cc2O[C@@H]1CN(C)C(=O)c1ccccc1F | x | x | n | x | x | x
O=C(NCCNc1ccc([N+](=O)[O-])cc1)c1cccc(Br)c1 | n | n | n | 23 | n | n
O=C(N/N=C/c1c(O)ccc2ccccc12)c1cccc(C(F)(F)F)c1 | n | n | n | 43 | n | n
O=S(=O)(N[C@H]1CC[C@@H](CCn2cc(C3(O)CCCC3)nn2)O[C@H]1CO)c1ccc(F)cc1 | x | x | n | x | x | x
O=C(Nc1cccnc1N1CCOCC1)c1cccs1 | n | n | n | 22 | n | n
CCC(=O)N1C[C@@H](C)[C@@H](OC)CN(C)C(=O)c2cc(NC(=O)Nc3ccc(Cl)cc3)ccc2OC[C@@H]1C | x | x | n | x | x | x
Cc1ccc(Cc2c(C)[nH]c(=S)[nH]c2=O)cc1 | n | n | n | n | x | x
C[C@@H]1CN([C@@H](C)CO)C(=O)c2cc(C#CCc3ccccc3)cnc2O[C@@H]1CN(C)Cc1cccc(F)c1 | x | x | n | x | x | x
C[C@H]1CN([C@@H](C)CO)C(=O)c2cc(-c3ccccc3)cnc2O[C@@H]1CN(C)C | x | x | n | x | x | x
Clc1ccc(OCc2nc(-c3ccncc3)no2)c(Cl)c1 | n | n | n | n | x | x
C=CCS/C(N)=N\N=C\c1cc(Br)cc([N+](=O)[O-])c1O | n | n | n | 38 | 30 | n | BODIPY interf DR=n
CS/C(N)=N/N=C/c1cc(Br)cc(Br)c1O | n | n | n | 38 | 34 | 6.8
C[C@@H]1CN([C@H](C)CO)C(=O)c2cc(NS(=O)(=O)c3cccs3)ccc2O[C@@H]1CN(C)S(=O)(=O)c1ccc(Cl)cc1 | x | x | n | x | x | x
COc1cc(CNCCN(C)C)c(Br)cc1OCC(=O)NCc1ccccc1 | n | n | x | 22 | n | n
CC(=O)N(C)C[C@@H]1Oc2ncc(-c3ccc(C)cc3)cc2C(=O)N([C@@H](C)CO)C[C@H]1C | x | x | n | x | x | x
O=C(C[C@H]1C[C@@H]2c3cc(NC(=O)Cc4ccncc4)ccc3O[C@@H]2[C@H](CO)O1)NCc1ccccn1 | x | x | n | x | x | x
CCOc1nc(Nc2ccc([N+](=O)[O-])cc2)nc(NC(C)(C)C)n1 | n | n | n | 21 | n | n
N=c1c(-c2nc3ccccc3[nH]2)cc(C(=O)c2cccs2)nn1-c1ccccc1 | n | n | n | x | x | x
CS/C(N)=N/N=C/c1c(O)ccc2ccccc12 | n | n | n | 23 | 28 | n
C[C@@H]1CN([C@@H](C)CO)C(=O)c2ccccc2-c2ccccc2CO[C@H]1CN(C)S(C)(=O)=O | x | x | n | x | x | x
C[C@@H]1CN([C@@H](C)CO)C(=O)c2cc(NS(C)(=O)=O)ccc2O[C@@H]1CN(C)C(=O)Nc1cccc2ccccc12 | x | x | n | x | x | x
CCC(=O)N(C)C[C@H]1Oc2cc(C3=CCCC3)ccc2S(=O)(=O)N([C@H](C)CO)C[C@H]1C | x | x | n | x | x | x
Cc1ccc2c(c1)c1c3n2CCNC3CCC1 (stereo not drawn) | n | n | n | 27 | 32 | n | BODIPY interf DR=n
SMILES | AI-2 QS modul | Rin1 Abl inh | ARNT-TACC3 inh | sPLA2-III inh | hGIII sPLA2 conf | 535nm interf | others
C[C@@H]1CCCCO[C@H](CN(C)C(=O)Nc2ccc3c(c2)OCO3)[C@H](C)CN([C@H](C)CO)C(=O)c2cc(NS(=O)(=O)c3ccccc3)ccc2O1 | x | x | n | x | x | x
CCN1C(=O)/C(=C\C=C2/C=CC=CN2CC)SC1=S | n | n | n | 25 | 27 | n
COc1ccc(/C=C2/C(=O)N(c3c(F)c(F)c(F)c(F)c3F)N=C2C)cc1 | n | n | n | n | x | x
Cc1ccc2c(c1)c1c3n2CCN(C=O)C3CCC1 (stereo not drawn) | n | n | n | n | x | x
N#C/C(=C\c1ccc2c(c1)OCCO2)C(=O)NC1CCCCC1 | n | n | n | 24 | n | n
O=C(NCCCn1ccnc1)C(=O)NCC1OCCCN1S(=O)(=O)c1ccc(F)cc1 (stereo not drawn) | n | n | x | n | x | x
O=C(Nc1ccc(F)c(F)c1)c1ccc2c(c1)OCO2 | n | n | n | n | x | x
CCOC(=O)c1sc(NC(=S)NC(=O)C2CC2)cc1C | n | n | n | 21 | n | n
O=C(N/N=C/c1ccc2ncccc2c1)c1ccco1 | n | n | x | n | x | x
O=C(CSc1ccc(-c2cccc([N+](=O)[O-])c2)nn1)NCc1ccccc1 | n | n | n | n | x | x
O=C(NCc1ccc2c(c1)OCO2)c1ccc2c(c1)OCO2 | n | n | n | n | x | x
CNCc1ccccc1Sc1cc(O)ccc1O | x | n | n | 20 | 38 | n | BODIPY interf DR=n
CCCCN1C(=O)Cc2c1nc(N)c1c(N)nc(N(CCC)CCC)c(C#N)c21 | n | n | n | 28 | n | n
COc1cccc(-n2c(SCc3cc(=O)oc4cc(O)c(O)cc34)nc3ccccc3c2=O)c1 | n | n | n | 20 | n | n
CC(C)CC(N)c1csc(Nc2ccc(C(=O)N(C)Cc3ccccc3)cn2)n1 (stereo not drawn) | x | n | x | 21 | n | n
CCCCC(=O)NC(c1ccco1)c1cc(Cl)c2cccnc2c1O (stereo not drawn) | n | n | n | 23 | n | n
N#CCC[C@H]1CC[C@]2(CCCN(S(=O)(=O)c3ccccc3)C2)O1 | x | x | x | 20 | n | n
CC(C)(C)NC(=O)c1cccc2c1OC(C)(C)C2 | n | n | n | 24 | n | n
CCCP(=O)(CCC)CCP(=O)(c1ccccc1)c1ccccc1 | n | n | n | 20 | n | n
CO/N=C1\CCn2c1c(C)c1ccccc12 | n | n | n | 20 | n | n
C[C@@H]1CN([C@H](C)CO)C(=O)c2cc(NC(=O)c3ccncc3)ccc2O[C@H]1CN(C)S(=O)(=O)c1cccs1 | x | x | n | x | x | x
Cc1noc(C)c1NC(=O)N(C)C[C@H]1Oc2ccc(NC(=O)NC3CCCCC3)cc2C(=O)N([C@@H](C)CO)C[C@@H]1C | x | x | n | x | x | x

Bioassay records as filed in PubChem.
